These results are taken from PMC7819943, “Rice protein-binding microarrays: a tool to detect cis-acting elements near promoter regions in rice”.

The full ranking holds about 35,000 sequences; the median of “fluorescence intensity (a.u.)” is about 10,000, and the highest 2% start at about 52,000. This excerpt belongs to a sample that is enriched for the highest values.

This test has as its target T1, OsWOX13 (Oryza sativa, UniProt Q5QMM3 1-267).
T1 sequence: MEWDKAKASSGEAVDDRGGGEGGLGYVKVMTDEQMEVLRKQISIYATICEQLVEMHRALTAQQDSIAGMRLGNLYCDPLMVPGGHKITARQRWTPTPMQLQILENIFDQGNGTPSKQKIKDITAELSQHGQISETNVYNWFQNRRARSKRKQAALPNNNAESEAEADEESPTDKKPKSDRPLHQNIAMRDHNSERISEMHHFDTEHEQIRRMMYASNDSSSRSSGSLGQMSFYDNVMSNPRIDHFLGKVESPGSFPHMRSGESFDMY
In words: protein-binding microarray (RPBM); PBS, 2% BSA, 51.3 ng/ul salmon testes DNA, 50 uM zinc acetate, 200 nM TF, 25 C, 1 h; high values mean tight binding. The note with it: protein: recombinant; tags: N-terminal polyhistidine and DsRed monomer fusion (pET32a); label: CyDye5-dUTP incorporated in the synthesized complementary strand; 3' TTTTT single-stranded linker to array surface; dsDNA, one strand shown. The gist of the method:
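Polyhistidine-tagged DsRed fusions of transcription factors, joined at the N-terminus, were expressed in E. coli BL21-CodonPlus and isolated on Ni–NTA. They were incubated at 200 nM for 1 h at 25 °C on a custom Agilent array, double-stranded and BSA-blocked, in PBS with 2% BSA, salmon testes DNA and 50 µM zinc acetate. The binding signal is per-feature fluorescence intensity (arbitrary units) read on an Axon 4000B scanner after washing.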
Turning to “AGGATCAAAATTGCATGATTTTGTATAGTTTAGGGATGAACGGAGTCACCTAGTGCAG”, the binding signal was 3210 fluorescence intensity (a.u.).

For “AGGAATCGGAATTGATTTCATGCACTGATCGATCCATCCACGGAGTCACCTAGTGCAG”, the binding signal was 7970 fluorescence intensity (a.u.).

As to “AATAAAATAAATGATCAAATGAATTATGAAAACTCGTGACCGGAGTCACCTAGTGCAG”, the binding signal is 5260 fluorescence intensity (a.u.).

For “CCTAAATTATTCTAAAATTAAAATGTTAATGGGGAAGTATCGGAGTCACCTAGTGCAG”, the binding signal is 19900 fluorescence intensity (a.u.).

Take “CGAATCTAAACAATCAATATTTAATTATACTTCCTCTAGACGGAGTCACCTAGTGCAG”: the binding signal is 12600 fluorescence intensity (a.u.).

On to “TAGTAGATTGATTTCCTTAACCGAATATAGCAGGAATCCGCGGAGTCACCTAGTGCAG”, for which the binding signal was 52900 fluorescence intensity (a.u.).

Regarding “TGCTAGATTAAATTTTAAAACTATATTGTTCCTTTCATATCGGAGTCACCTAGTGCAG”, the binding signal is 12400 fluorescence intensity (a.u.).

“TATTAATTGAGTGAGATTTGGGGTATTCAGTCGACTGGCACGGAGTCACCTAGTGCAG”: the binding signal is 54900 fluorescence intensity (a.u.).

“AAAATAAATAAATAAATTTGGTAACATTGATTAATTAGGACGGAGTCACCTAGTGCAG”: the binding signal is 21200 fluorescence intensity (a.u.).

For “TATAATTGATTATTTTAATTTCTTTTGCTATTAATAGTCACGGAGTCACCTAGTGCAG”, the binding signal was 64700 fluorescence intensity (a.u.).

Turning to “ACTCATGCTTACTTGATTGATAGTGGAAGAACCTTTTCTTCGGAGTCACCTAGTGCAG”, the binding signal is 28200 fluorescence intensity (a.u.).

Regarding “TGTCTAATTGGTATCGTGAAGACTCTGAACCATTTCCATCCGGAGTCACCTAGTGCAG”, the binding signal is 35200 fluorescence intensity (a.u.).

For “AGCTAATAATTACTAATTACTAAGTAATACTTCCTCTGTTCGGAGTCACCTAGTGCAG”, the binding signal is 41700 fluorescence intensity (a.u.).

For “TCCACTAATATTAACCAATAGACAGATATACTATCACAGTCGGAGTCACCTAGTGCAG”, the binding signal was 10800 fluorescence intensity (a.u.).

Regarding “TGGCGGATTGATCTGGAGGTGGGCTTGTTGGGGTTGCTGTCGGAGTCACCTAGTGCAG”, the binding signal is 14400 fluorescence intensity (a.u.).

For “TTCTGATTTGCCCCTATCTTATTGAGATTGCTTGTGTGATCGGAGTCACCTAGTGCAG”, the binding signal is 30600 fluorescence intensity (a.u.).

Turning to “TTCGTAAATTTGATCGAATTTGGCTTTTAGACGCTGGACACGGAGTCACCTAGTGCAG”, the binding signal was 19200 fluorescence intensity (a.u.).

Consider “ATTTGCTAATGACGGATTAATTAGATTTAATAAATTCATCCGGAGTCACCTAGTGCAG”, for which the binding signal is 39700 fluorescence intensity (a.u.).

For “GGGGATTAATGGATTATAATGTGTCTTATAACTAAAAGGACGGAGTCACCTAGTGCAG”, the binding signal is 15100 fluorescence intensity (a.u.).

As for “TCTGACCATTATTAATTTCTAGCAACTAGCAATTTTGTGCCGGAGTCACCTAGTGCAG”, the binding signal is 6120 fluorescence intensity (a.u.).

Regarding “GCGGATTGGTTGCCTGACCCTCCTCCTCCTCCTCCTCCTCCGGAGTCACCTAGTGCAG”, the binding signal was 8490 fluorescence intensity (a.u.).

“GGGGATGGAAGGGTGATTGAGAGTAAGAATTGGAGGTGATCGGAGTCACCTAGTGCAG”: the binding signal was 30000 fluorescence intensity (a.u.).

Consider “TGCTTTTCATGTTTATTGATTTAGGCGCACCTGTTCTGTTCGGAGTCACCTAGTGCAG”, for which the binding signal is 3190 fluorescence intensity (a.u.).
